Screening results as filed in PubChem.
Sfp inh: qHTS Assay for Inhibitors of Bacillus subtilis Sfp phosphopantetheinyl transferase (PPTase) | Biochemical Sfp PPTase activity, qHTS | 4'-phosphopantetheinyl transferase ffp (Bacillus subtilis), Q9F4F7 | 310,000 compounds, 3.5% hits | Potency, µM, for the others: largest response in the series, negative = inhibition, actives largely listed as inhibitors | AID 1490, 2009;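 note: the enzyme is Sfp with the accession as filed and its product quenches rhodamine fluorescence; 0% = enzyme reaction without inhibitor and -100% = no enzyme wells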
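After 15 min at room temperature with compound, 15 nM Sfp received 5 uM rhodamine-CoA plus 12.5 uM BHQ-2-ybbR (50 mM Hepes pH 7.6, 10 mM MgCl2). Rate came from the fluorescence difference over 30 min, ex 525/em 598 nm.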
BAZ2B inh: qHTS Assay for Inhibitors of BAZ2B; AlphaScreen BAZ2B-H3K14Ac peptide displacement; Potency, µM (titrated, usually from 114 µM), without a hit: at the top dose activity change, negative = inhibition, most hits filed as inhibitors; 360,000 compounds, 4.4% hits; note: % is set by controls: 0 for no effect and ±100 for the full control effect; nearly all actives have a fitted effect of over 60% in size
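AlphaScreen displacement of biotin-H3(5-23)K14Ac peptide (50 nM final) from BAZ2B (50 nM final) in PBS pH 7.4, 0.01% Tween-20; complex preformed 30 min RT, then compounds (top 110 uM) 30 min RT, beads 20 min dark.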
G9a block: qHTS Assay for Inhibitors of Histone Lysine Methyltransferase G9a | Histone-lysine N-methyltransferase EHMT2 (Homo sapiens), Q96KQ7 | G9a H3K9 monomethylation, AlphaScreen, 2 h | Potency, µM (series often up to 102 µM), without a hit: top-dose activity, negative = inhibition, hits mostly inhibitors | 350,000 compounds, 8.8% hits | AID 504332, 2011; note: % is set by controls: 0 for no effect and ±100 for the full control effect; nearly all actives have a fitted effect of over 75% in size
Target sequence (Q96KQ7 913-1193 limits assumed): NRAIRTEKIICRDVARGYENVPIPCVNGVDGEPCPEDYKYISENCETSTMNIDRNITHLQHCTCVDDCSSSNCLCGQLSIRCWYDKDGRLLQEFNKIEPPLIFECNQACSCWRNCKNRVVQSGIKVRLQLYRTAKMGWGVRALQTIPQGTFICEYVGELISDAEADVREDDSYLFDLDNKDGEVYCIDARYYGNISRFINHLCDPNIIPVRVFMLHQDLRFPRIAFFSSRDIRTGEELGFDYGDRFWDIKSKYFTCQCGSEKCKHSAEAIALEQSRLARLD
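Enzyme 20 nM + cpd, 15 min RT; add b-H3K9 pep 500 nM / SAM 20 uM; 2 h RT; anti-H3K9me1 Ab 0.5 ug/mL + SA donor / anti-rabbit acceptor beads 20 ug/mL each, 10 min; AlphaScreen read.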
PLK1 PBD block: qHTS for Inhibitors of PLK1-PDB (polo-like kinase 1 - polo-box domain): Primary Screen | Serine/threonine-protein kinase PLK1 (Homo sapiens), P53350 | Plk1 PBD binding of FITC phosphopeptide, fluorescence polarization | Potency, µM, for inactives: max response, negative = inhibition, hits mostly inhibitors | 360,000 compounds, 2.8% hits | AID 720504, 2013; note: series mostly up to about 57 µM; % is set by controls: 0 for no effect and ±100 for the full control effect; nearly all actives have a fitted effect of over 65% in size
HP1b binding inh: HTS for Inhibitors of HP1-beta Chromodomain Interactions with Methylated Histone Tails; Chromobox protein homolog 1 (Homo sapiens), P83916; AlphaScreen HP1-beta / biotin-H3K9me3 peptide binding; Potency, µM (doses to about 114 µM), for the others: at the top dose activity change, negative = inhibition, actives largely listed as inhibitors; 390,000 compounds, 0.56% hits; note: nearly all actives have a fitted effect of over 70% in size
Target sequence (P83916 whole entry, looked up): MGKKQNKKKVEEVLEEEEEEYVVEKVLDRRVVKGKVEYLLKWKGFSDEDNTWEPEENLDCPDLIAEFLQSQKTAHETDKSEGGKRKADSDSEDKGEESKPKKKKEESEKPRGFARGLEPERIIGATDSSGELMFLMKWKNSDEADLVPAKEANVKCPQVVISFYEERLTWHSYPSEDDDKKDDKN
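AlphaScreen: HP1-beta (50 nM) preformed 30 min with biotin-H3(1-18)K9me3 peptide (50 nM) in PBS pH 7.4, 0.01% Tween-20. Compound added for 30 min at RT, then streptavidin donor/nickel chelate acceptor beads (10 ug/mL) for 30 min.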
JMJD2A Tudor inh: qHTS Assay for Inhibitors of JMJD2A-Tudor Domain. Potency, µM (titrated, usually from 114 µM), inactives show at the highest dose activity change, negative = inhibition, usual class: inhibitors. AlphaScreen JMJD2A-Tudor / H3K4me3 peptide binding. 390,000 compounds, 4.4% hits; note: % is set by controls: 0 for no effect and ±100 for the full control effect; nearly all actives have a fitted effect of over 50% in size
* marks the source's active call; other numbers are inactive results; [ ] = dose if it differs, or a comment. An excerpt weighted towards active compounds, which were near 12% of everything screened. Calls come from the whole dose curve; as a rule, active = well fitted curve in the direction sought with a large enough effect; inconclusive = small, poorly fitted or top-dose-only effect, or another doubt; inactive = no such curve, though single readings can be large; an effect the other way counts as inactive or inconclusive. Potency is the fitted concentration of half-maximal effect.

For Cc1ccc2[nH]c3c(c2c1)CN(C(=O)CN1CCN(c2ccccn2)CC1)CC3 the results were Sfp inh -12.3%, BAZ2B inh 50.1µM*, G9a block 20µM*, PLK1 PBD block -10.3%, HP1b binding inh -1.8% and JMJD2A Tudor inh -34.6%.
O=S1(=O)CC(N2CCN(CCO)CC2)CN1C1CCCCC1 (stereo unspecified) was read as PLK1 PBD block -10.8%.
For Cc1ccc(C(=O)NCCCNCCCNC(=O)c2ccc(C)nc2)cn1 the results were Sfp inh -2.5%, BAZ2B inh 4.1%, G9a block 14.7%[59 µM], PLK1 PBD block -4.1%, HP1b binding inh 38.7% and JMJD2A Tudor inh -4.4%.
COc1ccc2ccc3c(c2c1)N=C[C@]1(O3)N(C)c2ccccc2C1(C)C was read as Sfp inh 50.1µM*, BAZ2B inh 50.1µM*, G9a block 28.8%[0.501 µM], PLK1 PBD block 2.99µM*, HP1b binding inh inconclusive and JMJD2A Tudor inh -28.2%[11.4 µM].
Screening O=C(NCc1ccccc1)C(c1ccco1)N(C(=O)c1csnn1)c1ccccc1 (stereo unspecified) returned Sfp inh 6.9%, BAZ2B inh -3.9%, G9a block 27.5%, PLK1 PBD block -20.2%, HP1b binding inh 1.1% and JMJD2A Tudor inh -11.0%.
Screening O=C(NC(=S)NC(=O)c1ccccc1F)c1ccccc1F returned Sfp inh 50.1µM*, BAZ2B inh -38.4%, G9a block 10µM*, PLK1 PBD block inconclusive, HP1b binding inh 27.6% and JMJD2A Tudor inh -0.3%.
`Cc1oc(-c2ccc(Cl)cc2)nc1CN1CCC(C(=O)NCC2CCCO2)CC1` (stereo unspecified) gave Sfp inh 22.2%, BAZ2B inh -6.8%, G9a block 11.5%, PLK1 PBD block -10.2%, HP1b binding inh 38.7% and JMJD2A Tudor inh -3.8%.
`Nc1cc2c([N+](=O)[O-])cccc2o1` gave Sfp inh 6.4%, BAZ2B inh 56.2µM*, G9a block 2.9%[2.33 µM], PLK1 PBD block -11.2%, HP1b binding inh -24.1% and JMJD2A Tudor inh -22.2%.
O=C(CCl)N1CCCC1c1ccc2c(c1)OCCO2 (stereo unspecified) was read as Sfp inh 9.6%, BAZ2B inh -36.8%, G9a block -30.6%, PLK1 PBD block 26.7µM*, HP1b binding inh -17.6%[57 µM] and JMJD2A Tudor inh inconclusive.
`Cn1c(SCC(=O)NC(C)(C)C)nnc1-c1cnccn1` gave Sfp inh 17.5%, BAZ2B inh 1.9%, G9a block 5.9%, PLK1 PBD block -10.8%, HP1b binding inh 28.0% and JMJD2A Tudor inh inconclusive.
Screening COc1cccc(-n2c(SCc3cc(=O)oc4cc(O)c(O)cc34)nc3ccccc3c2=O)c1 returned Sfp inh -16.2%, BAZ2B inh 35.5µM*, G9a block inconclusive, PLK1 PBD block inconclusive, HP1b binding inh inconclusive and JMJD2A Tudor inh 39.8µM*.
For Cc1cccc(NC(=S)N2CCn3cccc3C2c2cccnc2)c1 (stereo unspecified) the results were Sfp inh 1.2%, BAZ2B inh inconclusive, G9a block 50.1µM*, PLK1 PBD block -9.7%, HP1b binding inh -10.3% and JMJD2A Tudor inh -29.6%.
CCOc1ccc(CCNC(=O)Cn2c(-c3cccs3)cc3ccccc32)cc1 was read as BAZ2B inh 3.2%, G9a block 11.6%[59 µM], HP1b binding inh 23.7% and JMJD2A Tudor inh -9.6%.
Screening COc1ccccc1-c1cn[nH]c(=S)n1 returned Sfp inh 44.7µM*, BAZ2B inh -35.5%, G9a block inconclusive, PLK1 PBD block inconclusive, HP1b binding inh inconclusive and JMJD2A Tudor inh 50.1µM*.
CC1(C(=O)Nc2ccccc2)Cc2c(-c3cccc(C(F)(F)F)c3)ccnc2O1 (stereo unspecified) was read as PLK1 PBD block 3.0%.
`CC#C[C@]1(O)CC[C@H]2[C@@H]3CCC4=CC(=O)CCC4=C3[C@H](c3ccc(N(C)C)cc3)C[C@@]21C` gave Sfp inh -8.2%.
CC(=O)c1cccc(NS(=O)(=O)c2cc(OCC(N)=O)c(C)cc2Cl)c1 was read as Sfp inh 8.6%, BAZ2B inh -0.8%, G9a block 6.8%[59 µM], PLK1 PBD block -2.2%, HP1b binding inh 29.6% and JMJD2A Tudor inh -17.5%.
`O=C1C2=C(Nc3ccccc3SC2c2ccc(C(F)(F)F)cc2)c2ccccc21` (stereo unspecified) gave G9a block 11.2µM*, HP1b binding inh inconclusive and JMJD2A Tudor inh 28.2µM*.
`O=c1[nH]cnc(CN2CCCCC2)c1O` gave PLK1 PBD block -3.3%, HP1b binding inh 23.1% and JMJD2A Tudor inh 50.1µM*.
COc1cccc(C2/C(=C(\O)c3ccc4c(c3)OCCO4)C(=O)C(=O)N2CC2CCCO2)c1 (stereo unspecified) was read as Sfp inh 3.0%, BAZ2B inh -28.7%, G9a block inconclusive, PLK1 PBD block -0.2%, HP1b binding inh 5.5% and JMJD2A Tudor inh 22.4µM*.
For CCOc1ccc(-c2n[nH]c(=S)o2)cc1 the results were Sfp inh 0.9%, G9a block 5.01µM*, PLK1 PBD block -8.9%, HP1b binding inh 23.4% and JMJD2A Tudor inh inconclusive.
`CCc1ccc2c(c1)NC(c1ccc(OC)cc1)=NC(c1ccncc1)=N2` gave BAZ2B inh inconclusive, G9a block -8.1%[59 µM], HP1b binding inh inconclusive and JMJD2A Tudor inh 50.1µM*.
Screening N[C@H](C(=O)O)[C@@H]1[C@@H](C(=O)O)C1(F)F returned Sfp inh 89.1µM* and G9a block 31.3%[59 µM].
`O=C(NCCc1ccccc1)c1cc2sccc2n1Cc1ccccc1` gave Sfp inh -0.9%, BAZ2B inh 89.1µM*, G9a block 2.7%, PLK1 PBD block inconclusive, HP1b binding inh -7.3% and JMJD2A Tudor inh inconclusive.
`CCOc1ccc2c(c1)n(CO)c(=S)n2CO` gave Sfp inh 0.6%, BAZ2B inh -0.3%, G9a block 2.24µM*, PLK1 PBD block -12.4%, HP1b binding inh 6.2% and JMJD2A Tudor inh 79.4µM*.
